Data: PubChem BioAssay (NCATS)
Where “and” joins values, the source holds several entries; their conditions need not be identical. Identical values can stand only once. Inconclusive results are not listed. More than one record can exist for a structure, and the calls need not agree. Calls of active or inactive are those of the source. Unless noted, calls follow the shape of the dose curve; as a rule, active = well fitted curve in the direction sought with a large enough effect; inconclusive = small, poorly fitted or top-dose-only effect, or another doubt; inactive = no such curve, though single readings can be large; an effect the other way counts as inactive or inconclusive.

Key:
[1] = molecular target: Cytochrome P450 3A4 (Homo sapiens) (UniProt P08684); experiment: qHTS Assay for Inhibitors and Substrates of Cytochrome P450 3A4 (AID 884); also: series mostly up to about 57 µM; % is scaled to controls: 0 for no effect and ±100 for the full control effect; nearly all actives have a fitted effect of over 50% in size
Outline: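 20 nM human CYP3A4 with 25 uM Luciferin-PPXE (at KM) in 200 mM KPO4, preincubated 10 min with compound; NADPH regeneration started a 60 min RT reaction. Luciferin detected by luminescence, normalized to 57 uM ketoconazole as full inhibition.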

[2] = MultiTox-Fluor Cytotoxicity Assay - LYMP1-001 - Live Cells (AID 947);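 also: 0% = DMSO only and full inhibition = tetraoctylammonium bromide control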
[3] = Cell Viability - LYMP2-004 (AID 966);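 also: plate controls were DMSO only for no effect and tetraoctylammonium bromide control for full effect; nearly all actives have a fitted effect of over 65% in size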
Outline: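 Lymphoblastoid LYMP2-004 cells, 2500 per well, were preincubated for 5 hr and then treated with compound for 24 h at 37 C in complete medium. Viability was read as cellular ATP by CellTiter-Glo luminescence, and AC50 values were taken from Hill fits to concentration-response data.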

[4] = Cell Viability - LYMP2-009 (AID 968);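 also: series mostly up to about 92 µM; 0% = DMSO alone and the full-kill end = tetraoctylammonium bromide at 92 µM; nearly all actives have a fitted effect of over 55% in size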
[5] = Cell Viability - LYMP2-012 (AID 982);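 also: cellular ATP by luciferase luminescence where a drop means cytotoxicity; cells exposed to compound for one day before reading; 0% = DMSO only and full loss = 92 µM tetraoctylammonium bromide; nearly all actives have a fitted effect of over 55% in size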
[6] = molecular target: Estrogen receptor (Homo sapiens) (UniProt P03372); experiment: qHTS assay for small molecule antagonists of estrogen receptor alpha signaling (AID 588513; active = well fitted curve in the direction sought with a large enough effect in the signal ratio, with a control signal flat, not every such curve was filed as active; the % refers to the signal ratio; also: % is scaled to controls: 0 for no effect and ±100 for the full control effect)
Outline: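 Fluorescence from CCF4 substrate after 2 h at room temperature gave reporter activity; cells had been exposed to compound and 0.5nM 17-beta-estradiol for 18 h at 37 C. Hill-equation fitting yielded IC50 and maximal response.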

[7] = molecular target: Estrogen receptor (Homo sapiens) (UniProt P03372); experiment: qHTS assay for small molecule agonists of estrogen receptor alpha signaling (AID 588514; calls by dose curve;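 also: 0% = vehicle only and 100% = reference agonist; nearly all actives have a fitted effect of over 70% in size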)
Outline: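 ER-alpha-UAS-bla GripTite HEK293 cells, 5000/well in 2% charcoal/dextran-stripped FBS medium, treated with compound titrations 18 h at 37 C. CCF4 beta-lactamase read by fluorescence after 2 h RT; normalised to 20 nM 17-beta-estradiol (100%) and DMSO (0%), Hill fit for EC50 and efficacy.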

[8] = molecular target: Bile acid receptor (Homo sapiens) (UniProt Q96RI1); experiment: qHTS assay for small molecule agonists of farnesoid X receptor signaling (AID 588527; calls by dose curve;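 also: series mostly up to about 77 µM; 0% = vehicle basal and 100% = reference agonist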); conditions: HEK293T FXR-UAS-bla, beta-lactamase ratio, 16 h; hits give high values
Outline: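 FXR-UAS-bla HEK293T cells (10% dialyzed FBS) preincubated 5-7 h at 37 C, then compounds at up to 92 uM for 16 h at 37 C. CCF4 beta-lactamase read-out after 2 h RT. Normalized to chenodeoxycholic acid (100 uM) and DMSO; Hill fit gave EC50 and efficacy.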

[9] = molecular target: Glucocorticoid receptor (Homo sapiens) (UniProt P04150); experiment: qHTS assay for small molecule agonists of glucocorticoid receptor signaling (AID 588532; active = well fitted curve in the direction sought with a large enough effect in the signal ratio, with a control signal flat; the % refers to the signal ratio;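 also: 100% = dexamethasone at 0.1 µM and 0% = DMSO only wells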); conditions: HeLa MMTV-bla, beta-lactamase ratio, agonist, 18 h; hits give high values; percent of dexamethasone control, DMSO zero
Outline: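 HeLa GRE-bla reporter cells; 18 h compound exposure at 37 C; 2 h CCF4 loading at room temperature; fluorescence at 460 and 530 nm; EC50 by Hill equation.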

[10] = molecular target: Glucocorticoid receptor (Homo sapiens) (UniProt P04150); experiment: qHTS assay for small molecule antagonists of glucocorticoid receptor signaling (AID 588533; active = well fitted inhibition curve with a large enough effect in the signal ratio, with a control signal flat, not every such curve was filed as active; the % refers to the signal ratio; also: potency is read from the fitted curve at half-maximal effect)
Outline: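 Antagonist-mode qHTS: compound titrations added to GRE-bla HeLa cells, then dexamethasone 2 nM final; 18 h, 37 C. CCF4 FRET fluorescence normalized to dexamethasone and DMSO; IC50 from Hill fit.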

[11] = molecular target: Vitamin D3 receptor (Homo sapiens) (UniProt P11473); experiment: qHTS assay for small molecule antagonists of vitamin D receptor signaling (AID 588541; calls by dose curve;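 also: receptor activated by calcitriol during compound treatment; series mostly up to about 77 µM; % is scaled to controls: 0 for no effect and ±100 for the full control effect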)
Outline: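 VDR-UAS-bla HEK293T cells in 2% charcoal-stripped FBS were stimulated with 1-alpha,25-dihydroxyvitamin D3 (3 nM final) plus compound for 16 h at 37 C. The beta-lactamase CCF4 readout was normalized to 50 nM agonist and DMSO, and Hill fits gave IC50.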

[12] = molecular target: Vitamin D3 receptor (Homo sapiens) (UniProt P11473); experiment: qHTS assay for small molecule agonists of vitamin D receptor signaling (AID 588543; calls by dose curve;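 also: 0% = DMSO basal and 100% = reference agonist control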)
Outline: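 Reporter cells (HEK293T, VDR-UAS-bla) were seeded in medium with 2% charcoal-stripped serum and incubated 5 h, then compounds in concentration series were added for 16 h at 37 °C. Stimulation was scaled between DMSO basal and 50 nM 1α,25-dihydroxyvitamin D3.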

[13] = qHTS assay for small molecule agonists of the antioxidant response element (ARE) signaling pathway (AID 651741; active = well fitted activation curve with a large enough effect in the signal ratio; the % refers to the signal ratio; also: % of control where 0% means no effect)
Outline: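 CellSensor ARE-bla HepG2 cells (2,000/well) carrying ARE-driven beta-lactamase, exposed 16 h at 37 C. LiveBLAzer B/G FRET substrate added for 2 h at room temperature; fluorescence intensity read.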

[14] = qHTS assay for small molecule activators of the p53 signaling pathway (AID 651743; active = well fitted activation curve with a large enough effect in the signal ratio, not every such curve was filed as active; the % refers to the signal ratio; also: series mostly up to about 92 µM; % of control where 0% means no effect); conditions: HCT-116 p53RE-bla, beta-lactamase FRET ratio, 16 h; activation: hits give high values
Outline: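 p53RE-bla HCT-116 cells carrying a beta-lactamase reporter under p53 response elements were exposed to compounds for 16 hours at 37 C. Reporter activity read as fluorescence after 2 hours at room temperature with LiveBLAzer B/G FRET substrate.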

[15] = molecular target: Nuclear receptor ROR-gamma (Homo sapiens) (UniProt P51449); experiment: qHTS assay for small molecule antagonists of the retinoid-related orphan receptor gamma (ROR-gamma) signaling pathway (AID 651802); also: nearly all actives have a fitted effect of over 60% in size; also: potency is read from the fitted curve at half-maximal effect
Outline: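 CHO cells with TET-inducible ROR-gamma and RORE-luciferase reporter, dosed then doxycycline-induced. After 16 h at 37C, One-Glo luminescence read; decreased signal indicates antagonism.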

[16] = qHTS assay for small molecule antagonists of the retinoid-related orphan receptor gamma (ROR-gamma) signaling pathway - cell viability counter screen (AID 720652; active = well fitted curve in the direction sought with a large enough effect in the repeat runs; an effect the other way counts as inactive or inconclusive;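 also: series mostly up to about 92 µM; compound exposure lasted 16 hr before ATP read; % is scaled to controls: 0 for no effect and ±100 for the full control effect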)
Outline: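 CHO cells carrying TET-inducible ROR and RORE-luciferase reporter, plated 5 hr, then dosed with compound plus doxycycline. After 16 hr at 37 C, viability read as intracellular ATP by CellTiter-Glo luminescence.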

[17] = molecular target: Nuclear receptor subfamily 1 group I member 2 (Rattus norvegicus) (UniProt Q9R1A7); experiment: qHTS assay for small molecule activators of the rat pregnane X receptor (rPXR) signaling pathway (AID 651751; call rule not given here; also: 0% is about no effect); conditions: rPXR reporter cells, luciferase (One-Glo), 24 h
[18] = qHTS assay for small molecule activators of the human pregnane X receptor (PXR) signaling pathway (AID 720659; call rule not given here; also: 0% is about no effect)
[19] = molecular target: Peroxisome proliferator-activated receptor gamma (Homo sapiens) (UniProt P37231); experiment: qHTS assay for small molecule agonists of peroxisome proliferator-activated receptor gamma signaling (AID 588536; active = well fitted curve in the direction sought with a large enough effect in the signal ratio, with a control signal flat, not every such curve was filed as active; the % refers to the signal ratio;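 also: 0% = DMSO basal wells and 100% = rosiglitazone at 2 µM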)
Outline: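 GeneBLAzer PPAR-gamma-UAS-bla HEK293 cells in 1% charcoal/dextran-treated FBS medium were treated 16 h at 37 C with compounds. Beta-lactamase activity was read by CCF4 ratio (460/530 nm). Response was normalized to 2 uM rosiglitazone (100%) and DMSO, then Hill-fitted for EC50 and efficacy.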

[20] = qHTS assay for small molecule activators of the nuclear factor-kappa B (NF-kB) signaling pathway (AID 651749; active = well fitted activation curve with a large enough effect in the signal ratio; the % refers to the signal ratio; also: potency is read from the fitted curve at half-maximal effect; as to activation: series mostly up to about 77 µM; % of control where 0% means no effect); conditions: NF-kB-bla ME-180 cells, beta-lactamase FRET ratio, 16 h; activation: hits give high values
Outline: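 NF-kB-bla ME-180 cells carrying a beta-lactamase reporter under an NF-kB response element, 2,000 cells/well, exposed to compound for 16 hr at 37C; FRET-based beta-lactamase fluorescence read-out of pathway activation.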

Sequence of Nuclear receptor subfamily 1 group I member 2 (Rattus norvegicus) (Q9R1A7 whole entry, looked up): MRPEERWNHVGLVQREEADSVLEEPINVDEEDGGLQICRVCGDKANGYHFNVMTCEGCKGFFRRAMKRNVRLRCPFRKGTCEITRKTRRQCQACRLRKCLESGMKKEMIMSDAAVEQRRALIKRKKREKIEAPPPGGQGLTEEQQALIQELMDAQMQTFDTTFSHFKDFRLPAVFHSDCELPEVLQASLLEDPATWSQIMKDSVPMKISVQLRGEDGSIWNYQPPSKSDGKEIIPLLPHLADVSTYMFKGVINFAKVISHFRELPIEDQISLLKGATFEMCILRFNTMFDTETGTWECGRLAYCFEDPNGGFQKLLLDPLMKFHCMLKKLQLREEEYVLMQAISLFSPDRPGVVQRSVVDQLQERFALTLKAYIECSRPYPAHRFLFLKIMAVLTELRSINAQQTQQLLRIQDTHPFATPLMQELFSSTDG
Sequence of Vitamin D3 receptor (Homo sapiens) (P11473 whole entry, looked up): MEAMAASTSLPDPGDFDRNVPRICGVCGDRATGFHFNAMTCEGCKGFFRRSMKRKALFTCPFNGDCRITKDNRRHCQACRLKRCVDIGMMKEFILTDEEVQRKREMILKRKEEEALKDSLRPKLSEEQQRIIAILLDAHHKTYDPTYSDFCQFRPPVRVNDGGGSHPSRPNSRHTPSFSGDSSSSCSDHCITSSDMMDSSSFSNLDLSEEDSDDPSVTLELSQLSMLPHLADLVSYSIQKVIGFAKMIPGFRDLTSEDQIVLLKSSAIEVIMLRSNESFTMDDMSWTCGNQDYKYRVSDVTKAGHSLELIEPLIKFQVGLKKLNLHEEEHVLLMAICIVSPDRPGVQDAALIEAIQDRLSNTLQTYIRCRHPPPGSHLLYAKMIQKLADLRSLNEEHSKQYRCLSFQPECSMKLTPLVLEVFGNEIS
Sequence of Cytochrome P450 3A4 (Homo sapiens) (P08684 whole entry, looked up): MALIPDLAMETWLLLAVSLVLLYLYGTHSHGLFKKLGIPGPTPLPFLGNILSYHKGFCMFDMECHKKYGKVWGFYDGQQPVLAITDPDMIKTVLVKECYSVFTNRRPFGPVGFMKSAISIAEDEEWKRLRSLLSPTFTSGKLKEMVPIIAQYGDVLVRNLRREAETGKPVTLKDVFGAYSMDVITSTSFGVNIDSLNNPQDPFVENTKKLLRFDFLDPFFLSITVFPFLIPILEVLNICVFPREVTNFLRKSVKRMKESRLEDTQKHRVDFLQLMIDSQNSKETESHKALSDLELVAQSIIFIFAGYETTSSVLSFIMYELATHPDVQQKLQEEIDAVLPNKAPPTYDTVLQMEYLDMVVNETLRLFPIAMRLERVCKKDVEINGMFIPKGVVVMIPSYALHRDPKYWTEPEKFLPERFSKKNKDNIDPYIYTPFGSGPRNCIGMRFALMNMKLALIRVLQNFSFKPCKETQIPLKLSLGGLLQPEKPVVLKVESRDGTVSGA
Sequence of Glucocorticoid receptor (Homo sapiens) (P04150 whole entry, looked up): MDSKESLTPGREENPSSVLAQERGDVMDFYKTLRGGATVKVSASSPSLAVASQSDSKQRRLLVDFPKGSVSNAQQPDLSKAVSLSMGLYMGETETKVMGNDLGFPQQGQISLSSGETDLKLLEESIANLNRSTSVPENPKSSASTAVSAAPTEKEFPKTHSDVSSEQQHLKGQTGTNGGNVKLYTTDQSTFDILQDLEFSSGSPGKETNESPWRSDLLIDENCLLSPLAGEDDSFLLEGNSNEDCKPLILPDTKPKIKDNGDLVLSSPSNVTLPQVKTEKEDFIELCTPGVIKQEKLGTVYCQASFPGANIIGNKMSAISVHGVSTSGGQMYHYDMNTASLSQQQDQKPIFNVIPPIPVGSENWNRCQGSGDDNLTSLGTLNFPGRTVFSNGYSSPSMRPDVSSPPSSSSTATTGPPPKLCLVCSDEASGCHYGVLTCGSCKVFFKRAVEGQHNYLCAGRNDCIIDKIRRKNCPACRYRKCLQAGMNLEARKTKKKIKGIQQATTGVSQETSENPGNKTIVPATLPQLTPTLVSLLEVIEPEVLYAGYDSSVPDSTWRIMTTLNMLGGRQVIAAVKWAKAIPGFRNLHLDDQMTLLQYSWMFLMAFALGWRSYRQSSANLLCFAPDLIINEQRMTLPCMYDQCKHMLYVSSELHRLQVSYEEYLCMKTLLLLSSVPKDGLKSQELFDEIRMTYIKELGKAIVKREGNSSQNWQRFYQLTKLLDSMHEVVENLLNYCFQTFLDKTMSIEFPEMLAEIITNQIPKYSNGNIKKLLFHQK
Sequence of Bile acid receptor (Homo sapiens) (Q96RI1 whole entry, looked up): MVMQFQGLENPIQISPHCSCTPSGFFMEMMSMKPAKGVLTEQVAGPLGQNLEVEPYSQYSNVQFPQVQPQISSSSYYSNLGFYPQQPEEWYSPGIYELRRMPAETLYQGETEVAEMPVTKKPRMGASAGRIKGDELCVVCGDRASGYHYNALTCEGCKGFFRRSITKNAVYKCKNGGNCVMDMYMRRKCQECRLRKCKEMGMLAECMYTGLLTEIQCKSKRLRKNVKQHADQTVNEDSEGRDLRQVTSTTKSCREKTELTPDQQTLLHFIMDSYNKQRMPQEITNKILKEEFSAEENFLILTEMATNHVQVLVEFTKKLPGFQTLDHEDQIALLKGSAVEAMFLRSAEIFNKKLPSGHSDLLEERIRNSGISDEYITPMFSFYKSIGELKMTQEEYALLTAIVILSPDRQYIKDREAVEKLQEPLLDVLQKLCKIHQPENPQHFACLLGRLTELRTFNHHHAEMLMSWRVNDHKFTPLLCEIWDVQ
Sequence of Nuclear receptor ROR-gamma (Homo sapiens) (P51449 whole entry, looked up): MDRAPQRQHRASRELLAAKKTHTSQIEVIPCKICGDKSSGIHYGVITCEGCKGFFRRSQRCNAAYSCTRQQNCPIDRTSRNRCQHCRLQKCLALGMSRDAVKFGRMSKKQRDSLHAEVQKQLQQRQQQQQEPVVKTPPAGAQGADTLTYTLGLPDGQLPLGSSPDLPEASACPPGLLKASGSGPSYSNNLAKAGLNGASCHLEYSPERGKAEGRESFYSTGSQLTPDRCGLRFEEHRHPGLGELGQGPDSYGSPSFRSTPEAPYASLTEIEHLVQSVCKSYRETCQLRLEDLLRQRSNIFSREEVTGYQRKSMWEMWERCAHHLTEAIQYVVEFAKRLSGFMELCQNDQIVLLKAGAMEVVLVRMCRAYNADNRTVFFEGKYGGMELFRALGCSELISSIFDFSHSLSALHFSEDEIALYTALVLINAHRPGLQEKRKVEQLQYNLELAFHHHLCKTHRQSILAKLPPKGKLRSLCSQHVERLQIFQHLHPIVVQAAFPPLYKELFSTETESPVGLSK
Sequence of Peroxisome proliferator-activated receptor gamma (Homo sapiens) (P37231 whole entry, looked up): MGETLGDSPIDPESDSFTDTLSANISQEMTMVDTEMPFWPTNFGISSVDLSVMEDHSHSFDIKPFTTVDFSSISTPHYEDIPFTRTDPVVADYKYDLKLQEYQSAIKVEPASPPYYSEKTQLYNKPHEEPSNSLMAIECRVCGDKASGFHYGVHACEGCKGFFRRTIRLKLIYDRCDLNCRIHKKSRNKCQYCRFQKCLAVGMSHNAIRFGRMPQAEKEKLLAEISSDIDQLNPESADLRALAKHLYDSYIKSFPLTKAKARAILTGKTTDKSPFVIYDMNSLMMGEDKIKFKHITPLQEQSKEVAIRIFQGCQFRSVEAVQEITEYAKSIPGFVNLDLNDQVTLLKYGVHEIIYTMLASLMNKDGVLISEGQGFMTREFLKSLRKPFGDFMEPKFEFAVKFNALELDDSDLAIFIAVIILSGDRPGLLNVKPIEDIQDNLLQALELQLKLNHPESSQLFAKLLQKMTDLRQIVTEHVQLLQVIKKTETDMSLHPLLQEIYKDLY
Sequence of Estrogen receptor (Homo sapiens) (P03372 whole entry, looked up): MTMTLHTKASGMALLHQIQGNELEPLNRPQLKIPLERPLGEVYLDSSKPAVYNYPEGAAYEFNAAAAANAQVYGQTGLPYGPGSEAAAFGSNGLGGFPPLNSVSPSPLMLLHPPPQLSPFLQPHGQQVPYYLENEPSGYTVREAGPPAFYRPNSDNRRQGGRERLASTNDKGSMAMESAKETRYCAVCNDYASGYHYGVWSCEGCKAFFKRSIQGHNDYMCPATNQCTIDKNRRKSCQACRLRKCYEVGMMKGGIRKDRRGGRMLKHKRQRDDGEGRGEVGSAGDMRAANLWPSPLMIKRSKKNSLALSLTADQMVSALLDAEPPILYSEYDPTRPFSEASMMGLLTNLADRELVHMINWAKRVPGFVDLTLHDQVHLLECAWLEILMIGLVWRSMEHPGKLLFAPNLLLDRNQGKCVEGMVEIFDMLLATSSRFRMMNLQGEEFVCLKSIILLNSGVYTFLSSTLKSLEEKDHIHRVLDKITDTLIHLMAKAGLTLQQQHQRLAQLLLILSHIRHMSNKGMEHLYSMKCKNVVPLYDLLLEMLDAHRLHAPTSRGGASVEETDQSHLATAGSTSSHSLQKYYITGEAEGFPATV

ClC(Cl)(Cl)c1ccccc1
inactive: Potency [1] | Potency [2] | Potency [3] | Potency [4] | Potency [5] | Potency [6] | Potency [7] | activation [8] -1.47% and 0.945% | activation [9] -6.79% and 7.81% | Potency [10] | outcome [11] | outcome [12] | Potency [13] | activation [14] -3.47% and -2.04% | Potency [15] | Potency [16] | max response [17] 1.62% and -4.94% | outcome [18]

C=CC1CC=CCC1 (stereo not given)
inactive: Potency [2] | Potency [3] | Potency [4] | Potency [5] | Potency [6] | Potency [7] | activation [8] 1.2% and -0.94% | activation [9] -1.79% and -4.91% | Potency [10] | outcome [19] | outcome [11] | outcome [12] | Potency [13] | activation [14] -3.44% | activation [20] 0.91% and -0.814% | max response [17] -0.819% and 2.71% | outcome [18]

Clc1cccc(C(Cl)(Cl)Cl)n1
inactive: Potency [2] | Potency [3] | Potency [4] | Potency [5] | Potency [6] | Potency [7] | activation [8] 0.959% and 2.76% | outcome [19] | Potency [13] | activation [14] 0.471% and 1.28% | Potency [15] | Potency [16] | max response [17] -2.08% and -3.74% | outcome [18]

C[C@]12CC[C@H]3[C@@H](CCC4=CC(=O)CC[C@@]43C)[C@@H]1CC[C@@H]2O
active: Potency [10] 7.08 µM | Potency [15] 26.6 µM
inactive: Potency [2] | Potency [3] | Potency [4] | Potency [5] | activation [9] -9.17% | outcome [12] | activation [14] -0.245% | Potency [16] | max response [17] 3.05% | outcome [18]

CC(C)(C)OO
inactive: Potency [1] | Potency [2] | Potency [3] | Potency [4] | Potency [5] | outcome [19] | outcome [11] | outcome [12] | Potency [13] | activation [14] 0.296% | activation [20] -0.974% and 0.475% | Potency [15] | Potency [16] | max response [17] 1.05% and -0.992% | outcome [18]

Brc1ccc(Oc2cc(Br)c(Br)cc2Br)c(Br)c1
inactive: Potency [1] | Potency [2] | Potency [3] | Potency [4] | Potency [5] | Potency [6] | Potency [7] | activation [8] 0.173% and 5.65% | outcome [11] | outcome [12] | activation [14] -4.19% | activation [20] 0.934% and 2.14% and 2.73% | Potency [16]

Cc1cccc(C#N)c1
inactive: Potency [1] | Potency [2] | Potency [3] | Potency [4] | Potency [5] | Potency [6] | Potency [7] | activation [8] -2.16% | activation [9] -3.56% | Potency [10] | outcome [19] | outcome [11] | outcome [12] | activation [14] -3.72% | activation [20] 0.885% | Potency [15] | Potency [16] | max response [17] -0.906% | outcome [18]

Clc1nc(Cl)nc(Nc2ccccc2Cl)n1
inactive: Potency [2] | Potency [3] | Potency [4] | Potency [5] | Potency [6] | Potency [7] | activation [9] 0.42% and 30.1% | Potency [10] | outcome [19] | outcome [11] | outcome [12] | activation [14] -1.67% and -3.76% | activation [20] 0.657% | Potency [15] | Potency [16]
active: Potency [20] 25.1 µM

C=CCOC(C)=O
inactive: Potency [1] | Potency [2] | Potency [3] | Potency [4] | Potency [5] | Potency [6] | Potency [7] | activation [8] -1.61% | activation [9] 10.3% | Potency [10] | outcome [19] | outcome [11] | outcome [12] | Potency [13] | activation [14] -2.44% | activation [20] -0.256% | Potency [15] | Potency [16] | max response [17] -1.67% | outcome [18]

O=NN(CCO)CCO
inactive: Potency [3] | Potency [4] | Potency [5] | Potency [6] | Potency [7] | activation [8] 3.77% | Potency [10] | outcome [19] | outcome [11] | outcome [12] | Potency [13] | activation [14] -2.59% | Potency [15] | Potency [16] | max response [17] 3.2% | outcome [18]

Oc1ccc(Cl)cc1Cl
inactive: Potency [1] | Potency [3] | Potency [4] | Potency [5] | Potency [6] | Potency [7] | activation [8] -2.46% and -2.63% | activation [9] -5.35% and -2.01% | Potency [10] | outcome [19] | outcome [11] | outcome [12] | Potency [13] | activation [14] 1.07% and -2.53% | Potency [15] | Potency [16] | max response [17] 0.337% and 1.54% | outcome [18]

O=[N+]([O-])c1ccc(Cl)c(Cl)c1
inactive: Potency [1] | Potency [2] | Potency [3] | Potency [4] | Potency [6] | Potency [7] | activation [8] 1.09% | activation [9] 0.986% | Potency [10] | outcome [19] | outcome [11] | outcome [12] | activation [20] -0.387% | Potency [15] | Potency [16] | max response [17] 0.633% | outcome [18]

ClC(Cl)=C(Cl)Cl
inactive: Potency [2] | Potency [3] | Potency [4] | Potency [5] | activation [8] 0.975% and -2.66% | outcome [19] | outcome [11] | outcome [12] | Potency [13] | activation [14] -0.0832% and 0.219% | activation [20] 0.509% and -0.543% | Potency [15] | Potency [16] | max response [17] -0.799% and 2.48% | outcome [18]
